# Screening results from PubChem BioAssay.
# NR3A LBD binder: binders of NR3A ligand-binding domain, primary screen, biophysical, differential scanning fluorimetry, uHTS; AID 1259313, 2017; Tm shift relative to glycine control, % at 25 µM; Glutamate receptor ionotropic, NMDA 3A (GRIN3A) ligand-binding domain; NR3A LBD differential scanning fluorimetry, Tm shift; 0% = protein alone, 100% = glycine-bound protein; hit rate 2.5% among 340,000;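 active = melting temperature shift of at least 10% of the positive control shift, at one fixed dose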
# NTR1 agonist: agonists of human NTR1, primary screen, imaging, U2OS cells, beta-arrestin-GFP, high content; Neurotensin receptor type 1 (Homo sapiens), P30989; NTR1-U2OS beta-arrestin-GFP spot imaging, agonist mode; activation, % at 20 µM; hit rate 0.17% among 330,000; AID 493036, 2011;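 active = activation at or above 40% of the spot to cytoplasm intensity ratio, with at least 20 cells analyzed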;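 also: 0% = DMSO without peptide and 100% = 100 nM NTR1 peptide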
# Target sequence (P30989 whole entry, looked up): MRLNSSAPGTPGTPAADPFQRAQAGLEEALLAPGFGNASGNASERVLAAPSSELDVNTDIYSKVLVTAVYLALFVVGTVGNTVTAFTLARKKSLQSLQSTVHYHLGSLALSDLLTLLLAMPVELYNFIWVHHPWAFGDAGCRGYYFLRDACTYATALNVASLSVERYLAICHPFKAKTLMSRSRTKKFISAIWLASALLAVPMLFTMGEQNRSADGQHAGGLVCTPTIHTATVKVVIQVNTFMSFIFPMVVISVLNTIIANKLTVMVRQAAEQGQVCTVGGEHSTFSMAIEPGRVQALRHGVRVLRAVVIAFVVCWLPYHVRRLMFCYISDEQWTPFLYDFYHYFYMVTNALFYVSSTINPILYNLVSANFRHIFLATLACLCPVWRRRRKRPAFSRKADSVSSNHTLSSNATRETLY
# H9c2 protect: cardioprotection against H2O2-induced cell death, primary screen, uHTS, H9c2 cells, ATPLite luminescence. hit rate 0.63% among 360,000. AID 588492, 2011. H9c2 cardiomyocytes, H2O2 injury protection, 2 h. protection from H2O2 cell death, % at 20 µM;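 active = compounds giving at least 50% protection of heart cells from peroxide-induced death in the single-dose screen, raw or plate-pattern-corrected value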;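 also: 0% = DMSO wells with peroxide and 100% = DMSO wells without peroxide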
# AI-2 QS mod: Vibrio harveyi AI-2 quorum sensing modulators, primary screen, JMH597 strain, luminescence/OD600 ratio | Vibrio harveyi JMH597 AI-2 luminescence/OD600 ratio, 9 h; stronger effect = lower value; strain lacks LuxN and CqsS sensors; 0 = neutral-control median | activity change, % at 7.5 µM | hit rate 0.4% among 300,000 | AID 2094, 2009; in the data active = activity change below about -75%, passing the limit was not always enough;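 also: luminescence divided by OD600 gain over 9 h not by final OD600 alone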
# Mot1-301 SUMO: yeast Mot1-301 growth rescue at high temperature, primary screen, SUMOylation pathway inhibitor project, S. cerevisiae, ATP luminescence, 38.5C; hit rate 1% among 320,000; S. cerevisiae Mot1-301 growth rescue; percent above DMSO median, 100 means doubled; AID 2716, 2010; growth rescue, % at 18.8 µM;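 active = every valid replicate shows activation above 250% relative to neutral control wells; inactive = the rest, any valid replicate at or below 250%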;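 also: OY570 slx delta 5 strain wells were the positive control but not used for scaling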
# AHR activator: AHR activators, primary screen, cell-based, luminescence, luciferase reporter, human | Aryl hydrocarbon receptor (Homo sapiens), P35869 | AHR-responsive luciferase reporter cells | activation, % at 5 µM | hit rate 2.5% among 320,000; in the data active = activation above about 47%;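 also: 0% = vehicle wells and 100% = reference agonist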
# * hit, by the source's call; · = not tested or not shown. Hits are enriched below; roughly 6.2% of the tested compounds scored in any of these assays.
SMILES,NR3A LBD binder,NTR1 agonist,H9c2 protect,AI-2 QS mod,Mot1-301 SUMO,AHR activator
O=S(=O)(c1ccc(NC(=S)Nc2ccc3c(c2)OCO3)cc1)N1CCOCC1,0,0,0,28,22,74*
COCCNC(=O)CN1C(=O)/C(=C/c2ccccc2)Oc2ccc(C(C)(C)C)cc21,-10,11,4,5,-16,3
NC(=O)c1ncn([C@@H]2O[C@H](CNCc3cccc4c3sc3ccccc34)[C@@H](O)[C@H]2O)n1,2,·,3,·,·,·
CC(C)CNc1ncnc2c1ncn2[C@H]1CN(Cc2ccco2)C[C@@H](CO)O1,·,·,3,·,·,·
COc1cccc(C(c2nnnn2Cc2ccccc2)N2CCN(C3CCCC3)CC2)c1OC (stereo not drawn),-1,0,95*,21,6,-7
CN1CCN(NC(=O)Nc2cccc(F)c2)CC1,7,-1,-4,7,-11,0
O=C(CCCCC(=O)NCCc1ccccc1)NCCc1ccccc1,4,2,0,9,-17,1
N#C/C(=C\c1ccc(O)c(O)c1)C(=O)Nc1cccc2ncccc12,-2,-1,55*,34,-1,7
O=C(COc1ccccc1Cl)NNC(=O)c1ccc(-n2cncn2)c([N+](=O)[O-])c1,-1,-3,8,·,2,2
NC(=O)C1CCN(c2nc(-c3cccc(Cl)c3)cs2)CC1,0,-2,-10,·,9,10
O=C(Nc1ccc(-c2noc(COc3ccccc3Cl)n2)cc1)c1ccco1,13*,1,-17,0,-13,-5
O=C(O)c1cccc(N/N=C/c2sc(N3CCOCC3)nc2-c2ccccc2)c1,14*,4,-1,23,0,8
O=C(NCCc1c[nH]c2ccccc12)Nc1cccc2ccccc12,18*,-2,-9,4,-14,1
O=C1CS/C(=N/N=C/c2c[nH]c3ccccc23)N1,2,1,-1,6,7,78*
O=Cc1c(Nc2cccc(C(F)(F)F)c2)nc2ccccn2c1=O,2,2,-11,3,2,32
CC(C)(C)NC(=O)CN1C(=O)/C(=C/c2ccccc2)SC1=S,0,0,6,11,-5,0
Cc1c(CCOC(=O)C23CC4CC(CC(C4)C2)C3)sc[n+]1Cc1ccccc1,2,2,-12,13,16,69*
Cc1ccc(N(C(=O)c2snc(C(N)=O)c2N)C(C(=O)NCc2ccccc2)c2ccncc2)c(C)c1 (stereo not drawn),-2,3,6,·,18,3
Cc1cccc2c(N=O)c(O)n(CCc3ccccc3)c12,0,5,-1,-1,-3,67*
CCOc1cc(S(=O)(=O)Nc2cc(C)cc(C)c2)ccc1Cl,11*,10,-16,16,50,0
COC(=O)c1ccc2nc(-c3ccco3)c(Cc3ccccc3)n2c1,·,·,2,·,·,·
Oc1ccccc1OCc1nc2ccccc2s1,0,-3,-3,-55,-45,-8
O=C(CN1CCN(Cc2ccccc2)CC1)c1ccc(Br)cc1,11*,·,-2,·,·,·
COc1cccc(C(=O)N/N=c2\oc3c(OC)cccc3cc2C(=O)NCc2ccccc2)c1,-8,3,76*,18,0,5
O=C(C1=NN[C@@H]2C(=O)N(c3cccc(C(F)(F)F)c3)C(=O)[C@H]12)C(c1ccccc1)c1ccccc1,16*,0,-1,17,14,3
SMILES,NR3A LBD binder,NTR1 agonist,H9c2 protect,AI-2 QS mod,Mot1-301 SUMO,AHR activator
CCOC(=O)c1c(CC(C)C)csc1NC(=O)COC(=O)c1ccc(O)cc1,25*,32,-14,·,·,·
COc1ccc(NC(=O)Nc2ccc3c(c2)OCO3)c(C)c1,-13,1,-3,23,-12,67*
CCCc1c(C(=O)N/N=C/C(C)=C/c2ccccc2)nnn1-c1nonc1N,34*,3,-7,7,-7,-3
Cc1ccc(NC(=O)CCn2c(=O)[nH]c3ccsc3c2=O)cc1,-1,2,4,22,-28,-7
COc1ccc([N+](=O)[O-])cc1NC1CCCCC1,15*,2,-10,16,12,2
CCOC(=O)c1ccc(NC(=O)c2nc[nH]c2C(=O)NCCCCCNC(=O)OC(C)(C)C)cc1,0,35,79*,22,2,3
CC(C)N=C(Nc1ccc(Cl)cc1)c1cccnc1,1,0,4,14,0,79*
Cc1ccc(S(=O)(=O)NC(=O)C2(C)CCN2C(=O)COc2ccc(Cl)cc2)nc1 (stereo not drawn),·,·,-3,·,·,·
CC1(C(=O)Nc2ccc3c(c2)OCO3)CC1(Cl)Cl (stereo not drawn),-1,1,4,30,13,18
CC1C(=O)N2CCCc3cc(NC(=O)C4CC4)cc1c32 (stereo not drawn),1,1,0,4,-15,12
COc1ccc(C(=O)N[C@H](C(=O)Nc2ccc(S(=O)(=O)N3CCOCC3)cc2)C(C)C)cc1,0,0,-5,17,339*,1
Cc1ccc(/C=C2\SC(=S)N(CCC(=O)NNC(=O)c3ccc(O)cc3)C2=O)cc1,23*,-2,-23,17,1,-4
CSc1ncccc1C(=O)Nc1nnc(C2CC2)s1,-2,0,12,2,-3,61*
O=C(O)CCc1nc2ccccc2c(=O)[nH]1,0,2,0,24,-5,0
COc1cccc(NC(=S)NNC(=O)c2ccccc2OC(F)F)c1,-3,0,18,39,-2,3
CCC1(c2ccc(F)cc2)NC(=O)N(CC(=O)Nc2cc(C)on2)C1=O (stereo not drawn),5,-1,7,·,·,10
Cc1nc(-c2ccc(S(=O)(=O)Nc3ccc(Br)cc3F)cc2)co1,-10,-1,-1,26,8,0
Cc1ccccc1Cn1cc(NC(=O)c2cc(C3CC3)on2)cn1,0,7,-4,24,37,74*
CCOC1=C2CN(S(=O)(=O)c3ccc(C)cc3)[C@H](c3cccc4ccccc34)C[C@H]2[C@H]2C(=O)N(c3ccccc3)C(=O)[C@H]2C1,·,·,1,·,·,·
CCN(CC)Cc1c(NC(=O)c2ccccc2)sc(C)c1C,1,0,4,10,125,65*
